According to PubChem BioAssay (Tox21):
Where “and” joins values, the source holds several entries; their conditions need not be identical. Identical values can stand only once. Inconclusive results are not listed. Some compounds were tested as several samples or in several runs, with calls that do not always agree. Calls of active or inactive are those of the source. Unless noted, calls follow the shape of the dose curve; as a rule, active = well fitted curve in the direction sought with a large enough effect in the repeat runs; inconclusive = weak or mixed curves; inactive = no such curve, though single readings can be large; an effect the other way counts as inactive or inconclusive.

How the values were obtained:
[1] = qHTS assay to identify small molecule antagonists of the progesterone receptor (PR) signaling pathway - cell viability counter screen (AID 1346798); also: series mostly up to about 92 µM; % is scaled to controls: 0 for no effect and ±100 for the full control effect; nearly all actives have a fitted effect of over 50% in size
Procedure, shortened: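 PR-UAS-bla HEK293T cells in medium with 2% charcoal-stripped FBS were treated with compounds plus R5020 for 16 hr at 37C. Cell viability was then read by CellTiter-Glo luminescence after 30 min at room temperature in the same wells.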

[2] = qHTS assay to identify small molecule antagonists of the TGF-beta/Smad signaling pathway - cell viability counter screen (AID 1346824); also: % is scaled to controls: 0 for no effect and ±100 for the full control effect; nearly all actives have a fitted effect of over 50% in size
Procedure, shortened: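 SBE-bla HEK 293T cells, incubated overnight, then compound plus 0.25 ng/mL TGF-beta1 (stock added) for 5 hr at 37 C. Viability was read in the same wells by CellTiter-Glo luminescence after 30 min at room temperature.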

[3] = qHTS assay to identify small molecule agonists of the TGF-beta/Smad signaling pathway - cell viability counter screen (AID 1346829); also: nearly all actives have a fitted effect of over 45% in size; also: potency is read from the fitted curve at half-maximal effect; as to activity change, negative = cytotoxicity: top concentration of the series differs between compounds; % is scaled to controls: 0 for no effect and ±100 for the full control effect
Procedure, shortened: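 HEK 293T SBE-bla line, 5 hr compound exposure at 37 C, multiplexed CellTiter-Glo viability read by luminescence.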

[4] = qHTS assay to identify small molecule agonists of the TGF-beta/Smad signaling pathway (AID 1346859; active = well fitted activation curve with a large enough effect in the signal ratio in the repeat runs, not every such curve was filed as active; the % refers to the signal ratio; also: series mostly up to about 77 µM; % is scaled to controls: 0 for no effect and ±100 for the full control effect)
Procedure, shortened: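 HEK 293T cells stably carrying a beta-lactamase reporter driven by the Smad binding element were seeded overnight, exposed to DMSO-dissolved compounds for 5 hr at 37 C, 5% CO2, then loaded with FRET substrate for 2 hr at room temperature.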

[5] = target: Thyrotropin-releasing hormone receptor (Homo sapiens) (UniProt P34981); assay: qHTS assay to identify small molecule antagonists of the thyrotropin-releasing hormone receptor (TRHR) signaling pathway (AID 1346877; active = well fitted inhibition curve with a large enough effect in the repeat runs, not every such curve was filed as active; also: series mostly up to about 51 µM; % is scaled to controls: 0 for no effect and ±100 for the full control effect)
Sequence of Thyrotropin-releasing hormone receptor (Homo sapiens) (P34981 whole entry, looked up): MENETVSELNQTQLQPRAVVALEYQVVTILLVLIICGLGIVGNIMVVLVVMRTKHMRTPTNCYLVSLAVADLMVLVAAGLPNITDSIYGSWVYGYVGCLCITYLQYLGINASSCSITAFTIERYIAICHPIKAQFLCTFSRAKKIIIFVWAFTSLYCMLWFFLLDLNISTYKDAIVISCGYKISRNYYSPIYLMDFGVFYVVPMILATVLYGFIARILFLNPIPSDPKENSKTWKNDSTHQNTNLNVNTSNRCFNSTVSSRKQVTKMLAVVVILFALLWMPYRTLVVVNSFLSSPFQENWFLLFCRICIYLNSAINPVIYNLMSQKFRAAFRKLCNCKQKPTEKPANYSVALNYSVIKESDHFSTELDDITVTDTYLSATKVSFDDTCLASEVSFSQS
Procedure, shortened: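 Cells (TRHR-HEK293) are plated and kept 18 h at 37 °C/5% CO2. A calcium-sensitive dye is added for 2 h, compound follows for 5 min at room temperature, and TRH is then given at 1 nM final.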

[6] = target: Thyrotropin-releasing hormone receptor (Homo sapiens) (UniProt P34981); assay: qHTS assay to identify small molecule agonists of the thyrotropin-releasing hormone receptor (TRHR) signaling pathway (AID 1346891; calls by dose curve; also: series mostly up to about 58 µM; % is scaled to controls: 0 for no effect and ±100 for the full control effect)
Procedure, shortened: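 TRHR-expressing HEK293 cells were plated 18 h at 37 °C/5% CO2, loaded with calcium dye 2 h at 37 °C, then given compound in DMSO; fluorescence was read kinetically for 3 min at 1 s intervals.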

[7] = Human pregnane X receptor (PXR) small molecule agonists, qHTS cell viability counter screen (AID 1346977); also: nearly all actives have a fitted effect of over 50% in size; also: potency is read from the fitted curve at half-maximal effect
Procedure, shortened: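 PXR-Luc HepG2 cells in medium with 5% charcoal-stripped FBS were pre-incubated 5hr, then exposed to compounds for 24hr at 37C. Viability was read in the same wells by CellTiter-Fluor fluorescence, reagent added after 23hr with a 1hr incubation.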

[8] = Caspase-3/7 induction in HepG2 cells by small molecules, qHTS assay (AID 1346978); also: % is scaled to controls: 0 for no effect and ±100 for the full control effect; nearly all actives have a fitted effect of over 15% in size
Procedure, shortened: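 Wild-type HepG2 cells, 2,000/well, settled 5 hr at 37 C and 5% CO2, then compound-treated for 17 hr; caspase-3/7 activity read by luminescent Caspase-Glo 3/7 after 30 min at room temperature.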

[9] = Caspase-3/7 induction in CHO-K1 cells by small molecules, qHTS cell viability counter screen (AID 1346979); also: nearly all actives have a fitted effect of over 35% in size; also: potency is read from the fitted curve at half-maximal effect
Procedure, shortened: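 Wild-type CHO-K1 cells were seeded at 1,500 per well, rested 5hr at 37 C, then exposed to compounds in DMSO. After 16hr, CellTiter-Fluor reagent was added and fluorescence read 1hr later as the viability measure.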

[10] = Caspase-3/7 induction in CHO-K1 cells by small molecules, qHTS assay (AID 1346980); also: % is scaled to controls: 0 for no effect and ±100 for the full control effect; nearly all actives have a fitted effect of over 15% in size
Procedure, shortened: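 Wild-type CHO-K1 cells exposed to compounds for 17hr at 37 C, 5% CO2. Caspase-3/7 activity then measured by Caspase-Glo 3/7 luminescence after 30min at room temperature.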

[11] = Caspase-3/7 induction in HepG2 cells by small molecules, qHTS cell viability counter screen (AID 1346981); also: series mostly up to about 92 µM; % is scaled to controls: 0 for no effect and ±100 for the full control effect; nearly all actives have a fitted effect of over 30% in size
Procedure, shortened: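 Steps: seed 2,000 HepG2 cells per well; incubate 5 hr at 37 C; pin-add compounds in DMSO; incubate 16 hr; add CellTiter-Fluor; after 1 hr at 37 C and 5% CO2, read fluorescence.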

[12] = target: Nuclear receptor subfamily 1 group I member 2 (Rattus norvegicus) (UniProt Q9R1A7); assay: Rat pregnane X receptor (rPXR) activation by small molecules, qHTS assay (AID 1346983); settings: rPXR luciferase reporter cells, One-Glo luminescence, 24 h; max activation: stronger effect = higher value; also: nearly all actives have a fitted effect of over 20% in size; also: potency is read from the fitted curve at half-maximal effect
Sequence of Nuclear receptor subfamily 1 group I member 2 (Rattus norvegicus) (Q9R1A7 whole entry, looked up): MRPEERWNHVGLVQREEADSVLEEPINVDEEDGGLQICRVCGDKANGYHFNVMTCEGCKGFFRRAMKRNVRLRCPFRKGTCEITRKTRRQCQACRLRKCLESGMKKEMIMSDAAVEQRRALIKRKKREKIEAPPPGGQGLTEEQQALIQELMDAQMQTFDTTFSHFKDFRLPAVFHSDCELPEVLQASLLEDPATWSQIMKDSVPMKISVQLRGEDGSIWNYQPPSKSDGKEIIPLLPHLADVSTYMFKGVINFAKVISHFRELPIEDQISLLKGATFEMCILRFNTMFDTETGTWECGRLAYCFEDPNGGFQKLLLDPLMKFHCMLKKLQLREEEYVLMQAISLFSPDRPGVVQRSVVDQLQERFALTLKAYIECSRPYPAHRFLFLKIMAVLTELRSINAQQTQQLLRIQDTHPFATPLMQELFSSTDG
Procedure, shortened: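 Cell-based rPXR activation assay: rPXR cells, 2,000 per well, rested 5hr at 37 C, then exposed to compounds in DMSO for 24 hr at 37 C. Luciferase activity read by One-Glo luminescence after 30 min at room temperature.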

[13] = target: Voltage-gated inwardly rectifying potassium channel KCNH2 (Homo sapiens) (UniProt Q12809); assay: Human Ether-a-go-go-Related Gene (hERG) channel small molecule antagonists: fluorescence cell-based qHTS assay (AID 1671200);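 also: hERG-expressing U2OS cells given a thallium stimulus after FluxOR II dye loading; series mostly up to about 77 µM; % is scaled to controls: 0 for no effect and ±100 for the full control effect; nearly all actives have a fitted effect of over 50% in size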
Sequence of Voltage-gated inwardly rectifying potassium channel KCNH2 (Homo sapiens) (Q12809 whole entry, looked up): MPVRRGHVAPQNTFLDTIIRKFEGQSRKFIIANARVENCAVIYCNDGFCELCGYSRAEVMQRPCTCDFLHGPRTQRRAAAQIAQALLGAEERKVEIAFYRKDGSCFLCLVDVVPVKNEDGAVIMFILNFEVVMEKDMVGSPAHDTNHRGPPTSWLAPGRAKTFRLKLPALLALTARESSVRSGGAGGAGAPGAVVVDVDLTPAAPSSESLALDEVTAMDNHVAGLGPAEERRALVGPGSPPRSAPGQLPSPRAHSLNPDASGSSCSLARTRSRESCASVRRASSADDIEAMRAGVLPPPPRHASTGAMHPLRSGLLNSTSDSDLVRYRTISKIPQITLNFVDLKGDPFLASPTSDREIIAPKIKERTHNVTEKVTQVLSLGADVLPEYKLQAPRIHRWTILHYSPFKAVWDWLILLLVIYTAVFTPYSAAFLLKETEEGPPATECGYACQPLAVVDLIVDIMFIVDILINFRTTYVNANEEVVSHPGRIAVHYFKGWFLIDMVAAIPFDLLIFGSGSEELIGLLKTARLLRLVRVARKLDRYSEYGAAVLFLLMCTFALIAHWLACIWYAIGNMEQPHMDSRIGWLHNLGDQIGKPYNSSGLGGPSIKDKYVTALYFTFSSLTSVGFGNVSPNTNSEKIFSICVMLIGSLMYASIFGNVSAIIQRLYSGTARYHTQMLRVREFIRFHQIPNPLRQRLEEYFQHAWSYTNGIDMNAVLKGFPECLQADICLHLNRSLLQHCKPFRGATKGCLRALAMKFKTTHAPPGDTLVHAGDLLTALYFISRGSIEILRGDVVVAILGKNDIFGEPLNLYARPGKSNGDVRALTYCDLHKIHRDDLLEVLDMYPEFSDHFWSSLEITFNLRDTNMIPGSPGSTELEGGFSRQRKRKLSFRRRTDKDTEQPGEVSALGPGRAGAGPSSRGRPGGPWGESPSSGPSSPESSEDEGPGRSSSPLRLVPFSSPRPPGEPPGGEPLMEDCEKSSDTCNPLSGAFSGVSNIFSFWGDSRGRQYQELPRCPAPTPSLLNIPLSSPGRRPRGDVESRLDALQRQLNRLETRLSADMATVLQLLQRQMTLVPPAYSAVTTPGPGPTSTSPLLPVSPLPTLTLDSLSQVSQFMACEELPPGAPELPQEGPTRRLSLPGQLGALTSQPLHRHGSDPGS
Procedure, shortened: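 U2OS cells expressing the channel were plated at 1000 cells/well, incubated overnight at 37 C, then loaded with FluxOR II thallium-sensitive dye for 1 h at room temperature in the dark, with a further 10 min at room temperature before stimulation.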

[14] = qHTS assay to identify small molecule agonists of the progesterone receptor (PR) signaling pathway - cell viability counter screen (AID 1346799; calls by dose curve; also: % is scaled to controls: 0 for no effect and ±100 for the full control effect; nearly all actives have a fitted effect of over 45% in size)
Procedure, shortened: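 PR-UAS-bla HEK293T cells, 3,000 per well in medium with 2% charcoal-stripped FBS, were preincubated 6 hr at 37C, then exposed to compounds for 16 hr; viability was read as CellTiter-Glo luminescence after 30 min at room temperature.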

[15] = target: Nuclear receptor subfamily 1 group I member 2 (Homo sapiens) (UniProt O75469); assay: Human pregnane X receptor (PXR) small molecule agonists, qHTS assay (AID 1346982); also: nearly all actives have a fitted effect of over 35% in size; also: potency is read from the fitted curve at half-maximal effect
Sequence of Nuclear receptor subfamily 1 group I member 2 (Homo sapiens) (O75469 whole entry, looked up): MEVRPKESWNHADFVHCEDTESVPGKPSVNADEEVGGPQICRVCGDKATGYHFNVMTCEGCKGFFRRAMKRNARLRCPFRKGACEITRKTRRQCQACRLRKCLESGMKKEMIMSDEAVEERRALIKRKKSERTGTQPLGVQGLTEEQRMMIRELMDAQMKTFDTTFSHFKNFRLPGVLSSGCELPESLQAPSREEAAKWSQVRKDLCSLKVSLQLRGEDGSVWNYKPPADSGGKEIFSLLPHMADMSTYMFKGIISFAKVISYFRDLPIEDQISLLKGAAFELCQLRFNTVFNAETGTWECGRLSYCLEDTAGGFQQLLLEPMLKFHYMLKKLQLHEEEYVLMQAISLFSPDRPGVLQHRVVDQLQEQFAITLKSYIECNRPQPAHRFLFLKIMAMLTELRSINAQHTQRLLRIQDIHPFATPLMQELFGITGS
Procedure, shortened: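 Agonist mode qHTS: PXR-Luc HepG2 cells plated 5 hr before DMSO-dissolved compounds were pinned in, cultured 24 hr at 37 C, 5% CO2; ONE-Glo luminescence readout.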

[16] = target: Cytochrome P450 2D6 (Homo sapiens) (UniProt P10635); assay: Cytochrome P450 Family 2 Subfamily D Member 6 (CYP2D6) small molecule antagonists: luciferase reporter qHTS assay (AID 1671196); also: nearly all actives have a fitted effect of over 50% in size; also: potency is read from the fitted curve at half-maximal effect
Sequence of Cytochrome P450 2D6 (Homo sapiens) (P10635 whole entry, looked up): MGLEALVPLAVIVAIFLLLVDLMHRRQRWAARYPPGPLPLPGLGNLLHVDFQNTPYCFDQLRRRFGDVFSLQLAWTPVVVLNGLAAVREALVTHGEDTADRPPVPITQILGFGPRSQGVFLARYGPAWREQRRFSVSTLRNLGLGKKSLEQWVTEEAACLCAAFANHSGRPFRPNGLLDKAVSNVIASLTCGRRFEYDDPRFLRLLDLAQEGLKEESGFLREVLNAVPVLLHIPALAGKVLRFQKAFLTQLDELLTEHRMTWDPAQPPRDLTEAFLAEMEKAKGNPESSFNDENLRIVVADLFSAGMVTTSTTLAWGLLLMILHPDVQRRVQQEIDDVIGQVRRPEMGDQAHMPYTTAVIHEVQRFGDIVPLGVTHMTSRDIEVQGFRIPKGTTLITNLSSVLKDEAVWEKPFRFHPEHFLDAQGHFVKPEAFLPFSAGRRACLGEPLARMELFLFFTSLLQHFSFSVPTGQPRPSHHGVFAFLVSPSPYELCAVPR
Procedure, shortened: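 P450-Glo format: CYP2D6 converts a proluciferin substrate to luciferin in an NADPH-driven reaction lasting 1 h at room temperature. Light output, proportional to CYP2D6 activity, reflects interference by test chemicals.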

[17] = target: Cytochrome P450 2C19 (Homo sapiens) (UniProt P33261); assay: Cytochrome P450 Family 2 Subfamily C Member 19 (CYP2C19) small molecule antagonists: luciferase reporter qHTS assay (AID 1671197); also: nearly all actives have a fitted effect of over 65% in size; also: potency is read from the fitted curve at half-maximal effect
Sequence of Cytochrome P450 2C19 (Homo sapiens) (P33261 whole entry, looked up): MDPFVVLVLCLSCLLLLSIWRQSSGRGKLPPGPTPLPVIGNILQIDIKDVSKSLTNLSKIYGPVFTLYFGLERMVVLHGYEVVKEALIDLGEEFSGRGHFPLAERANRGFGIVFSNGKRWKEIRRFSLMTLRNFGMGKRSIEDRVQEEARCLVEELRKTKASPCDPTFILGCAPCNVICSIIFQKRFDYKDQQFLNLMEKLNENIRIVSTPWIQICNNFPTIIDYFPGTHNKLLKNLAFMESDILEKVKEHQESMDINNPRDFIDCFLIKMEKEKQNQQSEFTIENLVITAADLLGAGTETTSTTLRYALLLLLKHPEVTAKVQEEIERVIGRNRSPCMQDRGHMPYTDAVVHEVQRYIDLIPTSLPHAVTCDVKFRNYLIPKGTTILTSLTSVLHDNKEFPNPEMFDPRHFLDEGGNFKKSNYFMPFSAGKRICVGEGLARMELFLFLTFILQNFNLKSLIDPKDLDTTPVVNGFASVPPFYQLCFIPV
Procedure, shortened: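 First, compounds are pinned into enzyme-substrate mix and held 10 min at room temperature. Second, NADPH regeneration solution is added and plates incubate 1 h at 37C. Third, detection reagent is added and luminescence read after 20 min.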

[18] = target: Cytochrome P450 1A2 (Homo sapiens) (UniProt P05177); assay: Cytochrome P450 Family 1 Subfamily A Member 2 (CYP1A2) small molecule antagonists: luciferase reporter qHTS assay (AID 1671199); also: nearly all actives have a fitted effect of over 50% in size; also: potency is read from the fitted curve at half-maximal effect
Sequence of Cytochrome P450 1A2 (Homo sapiens) (P05177 whole entry, looked up): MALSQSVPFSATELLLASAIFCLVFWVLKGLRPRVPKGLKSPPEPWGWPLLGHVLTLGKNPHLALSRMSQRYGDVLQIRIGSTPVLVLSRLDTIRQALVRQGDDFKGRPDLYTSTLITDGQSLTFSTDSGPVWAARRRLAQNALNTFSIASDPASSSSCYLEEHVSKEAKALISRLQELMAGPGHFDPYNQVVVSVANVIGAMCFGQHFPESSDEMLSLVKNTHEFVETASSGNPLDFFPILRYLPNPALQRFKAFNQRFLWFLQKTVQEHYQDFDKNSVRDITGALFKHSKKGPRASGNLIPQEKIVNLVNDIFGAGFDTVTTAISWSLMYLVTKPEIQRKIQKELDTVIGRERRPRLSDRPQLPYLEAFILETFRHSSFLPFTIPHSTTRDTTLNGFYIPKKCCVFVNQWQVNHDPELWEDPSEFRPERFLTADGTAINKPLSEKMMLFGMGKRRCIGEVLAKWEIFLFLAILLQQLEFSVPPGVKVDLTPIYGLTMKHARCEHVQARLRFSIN
Procedure, shortened: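 Inhibition of CYP1A2 conversion of proluciferin to luciferin, detected by luminescence. Reaction run 1 h at room temperature with NADPH regeneration after brief compound preincubation.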

[19] = target: Nuclear receptor subfamily 1 group I member 2 (Homo sapiens) (UniProt O75469); assay: Human pregnane X receptor (PXR) activation by small molecules, qHTS assay (AID 1346985); also: potency is read from the fitted curve at half-maximal effect; nearly all actives have a fitted effect of over 40% in size
Procedure, shortened: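 DPX-2 cells (HepG2 co-transfected with a PXR response element and a CYP3A4-promoter luciferase construct) were seeded at 2,000 per well, rested 5 hr at 37C, then exposed to DMSO-dissolved compounds for 24 hr. Activation was read as luciferase luminescence.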

COCCCOc1ccnc(CS(=O)c2nc3ccccc3[nH]2)c1C (configuration not stated)
inactive: Potency [1] | Potency [2] | Potency [3] | outcome [4] | Potency [5] | outcome [6] | Potency [7] | Potency [8] | outcome [10] | Potency [11] | outcome [13]
active: Potency [12] 14.1 µM
60.9 µM (active) and inactive: Potency [9]

O=C(O)CC(C(=O)O)C(CC(=O)O)C(=O)O (configuration not stated)
inactive: Potency [1] | Potency [14] | Potency [3] | outcome [4] | Potency [7] | Potency [8] | Potency [9] | Potency [11] | Potency [15] | Potency [16] | outcome [13]

NNc1nncc2ccccc12
inactive: activity change, negative = cytotoxicity [1] -14.1% [at 18.9 µM] | activity change, negative = cytotoxicity [14] -14.8% [at 19 µM] | Potency [3] | outcome [4] | activity change, negative = cytotoxicity [7] 6.87% [at 19 µM] | Potency [8] | activity change, negative = cytotoxicity [9] -0.255% [at 19 µM] | Potency [11] | outcome [13]
active: Potency [7] 48.6 µM | Potency [9] 43.3 µM | Potency [12] 0.112 µM

OCCOCCN1CCN(C2=Nc3ccccc3Sc3ccccc32)CC1
inactive: Potency [1] | Potency [14] | Potency [3] | outcome [4] | Potency [5] | outcome [6] | Potency [7] | Potency [8] | Potency [9] | outcome [10] | Potency [11] | max activation [12] 9.6%

CCCCCCCCCCCCCCCO
active: Potency [17] 35.9 µM and 39.9 µM | Potency [18] 71.6 µM
24.8 µM (active) and inactive: Potency [3]
24.5 µM (active) and inactive: Potency [9]
inactive: Potency [1] | Potency [14] | outcome [4] | Potency [7] | Potency [8] | outcome [10] | Potency [11] | Potency [15] | Potency [16] | outcome [13]

CCCCC(CC)COC(=O)C(C#N)=C(c1ccccc1)c1ccccc1 (configuration not stated)
inactive: Potency [1] | Potency [3] | outcome [4] | Potency [5] | outcome [6] | Potency [7] | Potency [8] | Potency [11] | outcome [13]
active: Potency [9] 48.6 µM and 18.8 µM | Potency [15] 13.7 µM and 10.6 µM | Potency [19] 10 µM | Potency [16] 5.03 µM and 5.49 µM | Potency [17] 7.1 µM | Potency [18] 31.7 µM

COS(C)(=O)=O
inactive: Potency [1] | Potency [14] | Potency [3] | outcome [4] | Potency [5] | outcome [6] | Potency [7] | Potency [8] | Potency [9] | Potency [11] | Potency [15] | Potency [16] | Potency [17] | Potency [18] | outcome [13]
